Data taken from PubChem BioAssay AID1159580 (chemical genetic matrix, 2015).
Hit rate of the full screen: of about 5,500 compounds, about 2,000 (36%) were called active. Roughly 18% stayed inconclusive and do not appear here. Cut-off read from the data, not from the text of the source: active = normalized growth mostly below about 0.91 (no sharp cut-off); inconclusive = no clear call, values can overlap the other calls; inactive = mostly above about 0.92. Some of the results follow.

Experiment: chemical genetic growth profiling, strain panel (AID 1159580);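 note: tested at 20 µM; growth read once vehicle control cultures reached saturation at 30 °C; 1 = growth at the plate median or of vehicle wells; lower values mean less growth of the strain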
Conditions: S. cerevisiae deletion strains, growth OD
[1] = locus YAL021C, strain ccr4, stronger effect = lower value
[2] = locus YAL026C, strain drs2, stronger effect = lower value
[3] = locus YAL030W, strain snc1, stronger effect = lower value
[4] = locus YBL061C, strain skt5, stronger effect = lower value
[5] = locus YBR009C, strain hhf1, stronger effect = lower value
[6] = locus YBR023C, strain chs3, stronger effect = lower value
[7] = locus YBR171W, strain sec66, stronger effect = lower value
[8] = locus YBR231C, strain swc5, stronger effect = lower value
[9] = locus YBR279W, strain paf1, stronger effect = lower value
[10] = locus YCL011C, strain gbp2, stronger effect = lower value
[11] = locus YCL016C, strain dcc1, stronger effect = lower value
[12] = locus YCL069W, strain vba3, stronger effect = lower value
[13] = locus YCR088W, strain abp1, stronger effect = lower value
[14] = locus YDL005C, strain med2, stronger effect = lower value
[15] = locus YDL040C, strain nat1, stronger effect = lower value
[16] = locus YDR001C, strain nth1, stronger effect = lower value
[17] = locus YDR069C, strain doa4, stronger effect = lower value
[18] = locus YDR137W, strain rgp1, stronger effect = lower value
[19] = locus YDR159W, strain sac3, stronger effect = lower value
[20] = locus YDR297W, strain sur2, stronger effect = lower value
[21] = locus YDR334W, strain swr1, stronger effect = lower value
[22] = locus YDR335W, strain msn5, stronger effect = lower value
[23] = locus YDR392W, strain spt3, stronger effect = lower value
[24] = locus YEL003W, strain gim4, stronger effect = lower value
[25] = locus YEL037C, strain rad23, stronger effect = lower value
[26] = locus YEL061C, strain CIN8 (second series), stronger effect = lower value
[27] = locus YER015W, strain faa2, stronger effect = lower value
[28] = locus YER016W, strain bim1, stronger effect = lower value
[29] = locus YER111C, strain swi4, stronger effect = lower value
[30] = locus YER155C, strain BEM2 (second series), stronger effect = lower value
[31] = locus YFR010W, strain ubp6, stronger effect = lower value
[32] = locus YGL167C, strain pmr1, stronger effect = lower value
[33] = locus YGL173C, strain kem1, stronger effect = lower value
[34] = locus YGL227W, strain vid30, stronger effect = lower value
[35] = locus YGL240W, strain doc1, stronger effect = lower value
[36] = locus YGL253W, strain hxk2, stronger effect = lower value
[37] = locus YHR013C, strain ard1, stronger effect = lower value
[38] = locus YHR027C, strain rpn1, stronger effect = lower value
[39] = locus YHR142W, strain chs7, stronger effect = lower value
[40] = locus YJL092W, strain hpr5, stronger effect = lower value
[41] = locus YJL095W, strain BCK1 (second series), stronger effect = lower value
[42] = locus YJL115W, strain asf1, stronger effect = lower value
[43] = locus YJL129C, strain trk1, stronger effect = lower value
[44] = locus YJL154C, strain vps35, stronger effect = lower value
[45] = locus YJL164C, strain tpk1, stronger effect = lower value
[46] = locus YJL166W, strain qcr8, stronger effect = lower value
[47] = locus YKL160W, strain elf1, stronger effect = lower value
[48] = locus YKR026C, strain gcn3, stronger effect = lower value
[49] = locus YKR091W, strain srl3, stronger effect = lower value
[50] = locus YLL001W, strain dnm1, stronger effect = lower value
[51] = locus YLL026W, stronger effect = lower value
[52] = locus YLL041C, strain sdh2, stronger effect = lower value
[53] = locus YLR027C, strain aat2, stronger effect = lower value
[54] = locus YLR221C, strain rsa3, stronger effect = lower value
[55] = locus YLR258W, strain gsy2, stronger effect = lower value
[56] = locus YLR262C, strain YPT6 (second series), stronger effect = lower value
[57] = locus YLR320W, strain mms22, stronger effect = lower value
[58] = locus YLR342W, strain FKS1, stronger effect = lower value
[59] = locus YLR357W, strain rsc2, stronger effect = lower value
[60] = locus YLR370C, strain arc18, stronger effect = lower value
[61] = locus YLR384C, strain iki3, stronger effect = lower value
[62] = locus YML120C, strain ndi1, stronger effect = lower value
[63] = locus YMR058W, strain fet3, stronger effect = lower value
[64] = locus YMR125W, strain sto1, stronger effect = lower value
[65] = locus YMR129W, stronger effect = lower value
[66] = locus YMR205C, strain PFK2, stronger effect = lower value
[67] = locus YMR231W, strain pep5, stronger effect = lower value
[68] = locus YNL071W, strain lat1, stronger effect = lower value
[69] = locus YNL209W, strain ssb2, stronger effect = lower value
[70] = locus YNL248C, strain rpa49, stronger effect = lower value
[71] = locus YNL322C, strain KRE1 (second series), stronger effect = lower value
[72] = locus YNR049C, strain mso1, stronger effect = lower value
[73] = locus YOR001W, strain rrp6, stronger effect = lower value
[74] = locus YOR070C, strain gyp1, stronger effect = lower value
[75] = locus YOR080W, strain dia2, stronger effect = lower value
[76] = locus YOR083W, strain WHI5, stronger effect = lower value
[77] = locus YOR106W, strain vam3, stronger effect = lower value
[78] = locus YOR265W, strain rbl2, stronger effect = lower value
[79] = locus YOR270C, strain vph1, stronger effect = lower value
[80] = locus YOR290C, strain snf2, stronger effect = lower value
[81] = locus YPL051W, strain arl3, stronger effect = lower value
[82] = locus YPL078C, strain atp4, stronger effect = lower value
[83] = locus YPL106C, strain sse1, stronger effect = lower value
[84] = locus YPL240C, strain hsp82, stronger effect = lower value
[85] = locus YHR030C, strain SLT2, stronger effect = lower value
[86] = locus YHR079C, strain IRE1, stronger effect = lower value
[87] = locus YJL095W, strain BCK1, stronger effect = lower value
[88] = locus YJR066W, strain TOR1, stronger effect = lower value
[89] = locus YLR113W, strain HOG1, stronger effect = lower value
[90] = locus YNL183C, strain NPR1, stronger effect = lower value
[91] = locus YOR231W, strain MKK1, stronger effect = lower value
[92] = locus YPL256C, strain CLN2, stronger effect = lower value

Measured: normalized growth

C=CC(N)CCC(=O)O (centres undefined)
inactive: locus YAL013W, strain DEP1, stronger effect = lower value 1.02 | [1] 0.971 | [2] 0.984 | [3] 0.985 | locus YAL040C, strain CLN3, stronger effect = lower value 1.07 | [4] 0.976 | [5] 0.99 | [6] 0.965 | [7] 0.955 | [8] 0.99 | [9] 0.986 | [10] 0.975 | [11] 0.976 | locus YCL061C, strain MRC1 (second series), stronger effect = lower value 1 | locus YCL061C, strain MRC1, stronger effect = lower value 0.973 | [12] 0.98 | [13] 0.986 | [14] 0.977 | [15] 0.984 | [16] 0.975 | [17] 0.992 | [18] 0.94 | locus YDR150W, strain NUM1, stronger effect = lower value 1 | [19] 1.01 | locus YDR195W, strain ref2 1 | [20] 0.986 | [21] 0.972 | [22] 0.981 | locus YDR363W, strain ESC2, stronger effect = lower value 0.993 | [23] 0.922 | [24] 0.996 | [25] 0.975 | [26] 0.982 | locus YER002W, strain NOP16, stronger effect = lower value 0.993 | [27] 0.992 | [28] 0.999 | [29] 0.973 | [30] 0.988 | [31] 0.972 | [32] 0.973 | [33] 0.975 | [34] 0.99 | [35] 0.993 | [36] 0.98 | locus YGR078C, strain PAC10, stronger effect = lower value 0.987 | locus YGR229C, strain SMI1, stronger effect = lower value 1.03 | [37] 0.973 | [38] 0.972 | [39] 0.94 | [40] 0.983 | [41] 0.987 | [42] 0.972 | [43] 0.977 | [44] 0.974 | [45] 0.979 | [46] 0.971 | locus YJL187C, strain SWE1, stronger effect = lower value 0.983 | locus YJR075W, strain HOC1, stronger effect = lower value 1.01 | [47] 0.964 | [48] 0.983 | [49] 0.985 | [50] 0.96 | [51] 1 | [52] 0.981 | [53] 0.984 | [54] 0.958 | [55] 0.981 | [56] 0.975 | [57] 0.952 | [58] 0.97 | [59] 0.971 | [60] 0.968 | [61] 0.965 | [62] 0.981 | [63] 0.98 | [64] 0.968 | [65] 0.988 | [66] 0.955 | [67] 0.97 | locus YMR307W, strain GAS1, stronger effect = lower value 1.02 | [68] 0.986 | locus YNL128W, strain TEP1, stronger effect = lower value 0.972 | locus YNL175C, strain NOP13, stronger effect = lower value 0.99 | locus YNL197C, strain WHI3, stronger effect = lower value 0.994 | [69] 0.991 | locus YNL224C, strain SQS1, stronger effect = lower value 0.991 | [70] 0.968 | [71] 0.967 | [72] 0.994 | [73] 0.996 | [74] 0.998 | [75] 0.974 | locus YOR083W, strain WHI5 (second series), stronger effect = lower value 0.991 | [76] 0.967 | [77] 0.961 | [78] 0.98 | [79] 0.939 | [80] 0.945 | [81] 0.973 | locus YPL055C, strain LGE1, stronger effect = lower value 1 | [82] 0.961 | [83] 0.971 | [84] 0.986

Cc1cccc2c3c(ccc12)C1=C(C(=O)C3=O)C(C)CO1 (centres undefined)
active: [85] 0.128 | [86] 0.174 | [87] 0.263 | [88] 0.756 | [89] 0.163 | [90] 0.72 | [91] 0.133 | [92] 0.141

Cc1c(S(=O)(=O)O)oc2c1C(=O)C(=O)c1c-2ccc2c1CCCC2(C)C
active: [3] 0.92 | [5] 0.885 | [8] 0.889 | [10] 0.861 | [17] 0.874 | [18] 0.631 | [19] 0.808 | [23] 0.586 | [30] 0.779 | [35] 0.817 | [41] 0.912 | [43] 0.859 | [46] 0.893 | [47] 0.896 | [51] 0.924 | [53] 0.9 | [54] 0.891 | [56] 0.57 | [57] 0.871 | [62] 0.9 | [63] 0.839 | [65] 0.918 | [68] 0.726 | [76] 0.856 | [77] 0.821 | [81] 0.873 | [84] 0.921
inactive: [1] 0.946 | [2] 0.923 | [4] 0.954 | [6] 0.943 | [7] 0.937 | [9] 0.985 | [11] 0.958 | [12] 0.983 | [13] 0.946 | [14] 0.963 | [15] 0.959 | [16] 0.955 | locus YDR195W, strain ref2 0.974 | [20] 0.939 | [21] 0.924 | [22] 0.962 | [24] 0.928 | [25] 0.947 | [26] 0.956 | [27] 0.93 | [28] 0.94 | [29] 0.965 | [31] 0.943 | [32] 0.928 | [33] 0.965 | [34] 0.968 | [36] 0.982 | [37] 0.913 | [38] 0.962 | [85] 0.982 | [86] 0.959 | [39] 0.994 | [40] 0.956 | [87] 0.979 | [42] 0.952 | [44] 0.969 | [45] 0.918 | [88] 0.934 | [48] 0.932 | [49] 0.95 | [50] 0.962 | [52] 0.938 | [89] 0.967 | [55] 0.95 | [58] 0.916 | [59] 0.905 | [60] 0.949 | [61] 0.926 | [64] 1 | [66] 0.912 | [67] 0.933 | [90] 0.932 | [69] 0.955 | [70] 0.962 | [71] 0.916 | [72] 0.976 | [73] 0.935 | [74] 0.949 | [75] 0.93 | [91] 0.98 | [78] 0.937 | [79] 0.956 | [80] 0.95 | [82] 0.931 | [83] 0.857 | [92] 0.968
